This excerpt belongs to a sample that is enriched for hits.
JMJD2E inh – blocks human JMJD2E demethylase activity; Potency, µM (doses to about 57.1 µM), usual class: inhibitors; B2RXH2; 230,000 tested, 1.6% active; JMJD2E catalytic domain, FDH-coupled NADH fluorescence (FDH is formaldehyde dehydrogenase); further: nearly all actives have a fitted effect of over 50% in size
Target sequence (B2RXH2 1-337 limits assumed): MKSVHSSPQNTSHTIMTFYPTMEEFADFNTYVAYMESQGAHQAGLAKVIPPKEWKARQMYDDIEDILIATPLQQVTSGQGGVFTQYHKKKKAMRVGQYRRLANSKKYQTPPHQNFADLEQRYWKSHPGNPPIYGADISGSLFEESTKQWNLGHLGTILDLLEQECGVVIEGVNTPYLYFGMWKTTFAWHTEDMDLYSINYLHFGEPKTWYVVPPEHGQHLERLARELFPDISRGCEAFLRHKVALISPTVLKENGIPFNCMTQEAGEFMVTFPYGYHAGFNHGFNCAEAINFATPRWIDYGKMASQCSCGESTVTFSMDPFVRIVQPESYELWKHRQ
GCN5L2 inh – GCN5L2 (KAT2A) acetyltransferase inhibition | Potency, µM (top dose mostly 58.9 µM), usual class: inhibitors | AID 504327 | 390,000 tested, 0.21% active | GCN5L2 HAT assay, ThioGlo1 CoA-SH fluorescence
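Enzyme at 20nM final was mixed with library compounds for 15 min at room temperature. Peptide H3(1-25) at 75uM, acetyl-CoA at 70uM and ThioGlo1 at 50uM were then added. Plates were read immediately and after 20 min (Ex340nm/Em540nm).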
APEX1 inh – APE1 (human) endonuclease inhibition. P27695. recombinant APE1, TAMRA/BHQ-2 abasic DNA cleavage fluorescence. Potency, µM (series often up to 65.8 µM), usual class: inhibitors. 350,000 tested, 0.35% active. AID 2517; further: nearly all actives have a fitted effect of over 55% in size
Target sequence (P27695 whole entry, looked up): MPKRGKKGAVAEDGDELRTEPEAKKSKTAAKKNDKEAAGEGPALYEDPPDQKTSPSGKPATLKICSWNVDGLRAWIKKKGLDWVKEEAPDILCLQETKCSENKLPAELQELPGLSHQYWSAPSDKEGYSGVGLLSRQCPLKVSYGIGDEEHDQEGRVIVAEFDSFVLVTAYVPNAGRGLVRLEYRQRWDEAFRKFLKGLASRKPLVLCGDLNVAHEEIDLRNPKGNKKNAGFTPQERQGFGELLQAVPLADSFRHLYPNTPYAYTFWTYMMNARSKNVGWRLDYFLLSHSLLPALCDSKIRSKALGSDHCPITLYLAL
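0.75 nM APE1 + cpd, 15 min RT; start w/ 50 nM TAMRA/BHQ-2 THF-abasic dsDNA; kinetic fluor 525/598 nm ×3 reads @60 s; Δ(read3−read1); normalized to DMSO and NSC13755 control wells.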
RECQ1 inh – RECQ1 (human) helicase inhibition; Potency, µM (titrated, usually from 57.3 µM), usual class: inhibitors; RECQ1 DNA unwinding, red fluorescence kinetic read; 240,000 tested, 0.54% active; P46063; further: nearly all actives have a fitted effect of over 30% in size
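50 nM RECQ1T1 preincubated 15 min with compound in Tris pH 8.0 buffer with MgCl2, DTT, Tween-20 and 2.5 ug/ml poly(dI-dC); started with 200 nM TAMRA/BHQ-2 forked duplex and 2 mM ATP. Unwinding read as fluorescence (525/598 nm), two reads 2 h apart.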
BLM helicase inh – blocks DNA unwinding by human BLM helicase. Potency, µM (titrated, usually from 56.1 µM), most hits filed as inhibitors. 350,000 tested, 0.2% active. P54132. AID 2528. recombinant BLM DNA unwinding, fluorescence dequenching; further: nearly all actives have a fitted effect of over 35% in size
TDP1 block – blocks human tyrosyl-DNA phosphodiesterase 1; 350,000 tested, 0.28% active; Potency, µM (top dose mostly 130 µM), usual class: inhibitors; recombinant TDP1, AlphaScreen DNA substrate cleavage; AID 485290; further: nearly all actives have a fitted effect of over 40% in size
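Signal: AlphaScreen proximity between streptavidin donor and anti-FITC acceptor beads on intact substrate. Reaction: Tdp1 1 nM, substrate 15 nM final, 5 min RT after 15 min compound preincubation.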
Hits are given with their value; – = inactive; ? = inconclusive; · = no result given; ! = not confirmed by another sample; [ ] = another dose, or the depositor's remark. Unless noted, the call rests on the fitted dose curve; in most records, active means well fitted curve in the direction sought with a large enough effect; inconclusive means small, poorly fitted or top-dose-only effect, or another doubt; inactive means no such curve, though single readings can be large; an effect the other way counts as inactive or inconclusive.

SMILES	JMJD2E inh	GCN5L2 inh	APEX1 inh	RECQ1 inh	BLM helicase inh	TDP1 block
CCC[C@@H]1C[C@@]1(CCC)C(NP(=O)(c1ccccc1)c1ccccc1)c1ccc(Cl)cc1 (stereo partly specified)	25µM	·	–	–	–	·
C=CCN1CCc2c(cc(O)c(O)c2Cl)C(c2cccc(C)c2)C1 (stereo unspecified)	14µM	·	–	–	–	–
O=C(Nc1n[nH]c(=S)s1)c1ccco1	·	32µM	–	·	–	·
O=C(O)c1cccc(NC(=S)NC(NC(=O)c2ccccc2[N+](=O)[O-])C(Cl)(Cl)Cl)c1 (stereo unspecified)	–	–	–	–	–	–
O=c1[nH]ncn1-c1ccccc1C(F)(F)F	–	–	–	–	–	–
Oc1ccc2ccccc2c1CN1CCCC1	32µM	–	–	–	–	–
C=CCNC(=S)N1CC2(C)CN(C(=S)NCC=C)CC(C)(C1)C2=O	–	28µM	–	–	–	–
C#CCCCO/N=C1/C[C@@H](O)[C@@H](O)[C@@H]2[C@@H]3C(=O)N(C(C)(C)C)C(=O)[C@H]3CC[C@H]12	·	·	–[12.4 µM]	–[11.5 µM]	–[12.4 µM]	–[21 µM]
Nc1ccc(O)c2c1C(=O)c1ccccc1C2=O	–	?	–	–	14µM	·
C/C=C(/CC[C@@H](C)[C@H]1CCC2C3=CC[C@H]4[C@H](C)[C@@H](O)CC[C@]4(C)C3CC[C@@]21C)C(C)C (stereo partly specified)	·	?	·	–	–	–
O=C(c1cnn2c1NC(=C1CC1)C=C2C(F)F)N(C1CCCCC1)C1CCCCC1	·	·	–	·	·	·
CCO[C@H]1OC(C(=O)N2CCN(Cc3ccc4c(c3)OCO4)CC2)=C[C@@H](c2cn(C(C)=O)c3ccccc23)[C@@H]1CCCO	–	–	–	35µM	–	–
Cc1ccc(C)c(S(=O)(=O)NCC(c2ccco2)S(=O)(=O)c2ccc(F)cc2)c1 (stereo unspecified)	·	–	·	·	–	–
O=c1c2ccccc2sn1-c1ccc(F)cc1	·	2µM	–	·	·	–
CCCCOc1ccc(C(=O)Nc2cc(C)c(OCC(=O)N3CCOCC3)c(C)c2)cc1	–	–	–	–	–	–
O=C(CN1C(=O)S/C(=C\c2ccc(O)c([N+](=O)[O-])c2)C1=O)Nc1ccc(N2CCOCC2)cc1	·	–	?	·	?	45µM
Cc1ccc(/C(O)=C/c2nc3ccccc3oc2=O)cc1	–	–	–	–	–	·
CCCNC(=S)N1CC2(C)CN(C(=O)C(=O)OCC)CC(C)(C1)C2=O	–	–	–	–	–	–
Cc1ccc(-c2csc(NC(=O)C3CC(=O)N(c4ccc5c(c4)OCCO5)C3)n2)o1 (stereo unspecified)	·	·	·	·	·	–
CC(C)C[C@@H](CN(C)N=O)N(C[C@H](Cc1ccccc1)N(CCc1ccccc1)N=O)N=O	–	–	–	4µM	–	–
COc1ccc(/C=N/Nc2nnc(C)n2N)cc1OC	14.1µM	–	–	–	–	–
CCCC(=O)O[C@]1(C(=O)CCl)[C@H](C)C[C@@H]2[C@H]3CCC4=CC(=O)C=C[C@]4(C)[C@@]3(F)C(=O)C[C@@]21C	·	–	·	·	–	·
Cc1nc(C)c(/C(O)=C\c2nc3ccc([N+](=O)[O-])cc3oc2=O)o1	20µM	–	–	–	–	·
CCOC(=O)c1cccc(NC(=O)N2Cc3ccccc3Oc3ncccc32)c1	·	–	·	·	–	–
Cc1cccc([C@@H]2CN(C)CCc3c2cc(O)c(O)c3Cl)c1	14µM	·	–	–	–	–
SMILES	JMJD2E inh	GCN5L2 inh	APEX1 inh	RECQ1 inh	BLM helicase inh	TDP1 block
COc1cccc(-c2ccc3ncnc(Nc4ccccc4)c3c2)c1	·	–	–	–	–	·
c1ccc(-c2cn3nc4c(nc3n2)CCCC4)cc1	32µM	?	–	–	–	–
O=C(NCCCN1CCOCC1)c1cc(-c2cccs2)on1	–	–	–	–	–	–
O=C1c2c(O)cc(O)cc2O[C@H](c2ccc(O)c(O)c2)[C@H]1O	20µM	–	?	?	–	–
O=C(CSc1nnc(-c2cccc([S+](=O)([O-])N3CCCC3)c2)n1-c1ccccc1)Nc1cccc(F)c1	·	·	–	·	·	·
CCCCc1nc2c(c3c1C[C@H](C)OC3)CN(C(=O)N[C@H](C(=O)OC)C(C)C)CC2	–[11.4 µM]	·	–[12.4 µM]	–[11.5 µM]	–[12.4 µM]	–[21 µM]
O=C(Nc1nc(-c2cccs2)c(-c2ccccc2)s1)c1ccco1	?	–	?	–	–	–
CN1CCN(C(=O)c2c(O)c3cccc4c3n(c2=O)CC4)CC1	?	–	–	–	–	–
O=C(c1cccc(C(=O)N2CCN(c3ncccn3)CC2)c1)N1CCN(c2ncccn2)CC1	?	–	–	–	–	–
CCN(CC)C(=O)c1cc2c(=O)n3ccccc3nc2s1	?	–	–	–	–	–
O=C(OCc1ccccc1F)c1cnc(Cl)c(Cl)c1	·	–	–[12.4 µM]	·	–	89.1µM
CCCc1nc2ccccc2c(=O)n1/N=C/c1ccccc1O	32µM	–	–	–	–	–
Cc1ccc(CNc2ccc(N3CCNCC3)cc2)cc1	·	·	–	·	·	·
Cc1ccc(Cl)cc1NC(=O)C(=O)NCC(c1cccnc1)N1CCc2ccccc21 (stereo unspecified)	·	–	·	·	–	–
CN(C)c1ccc(O)c2c1C[C@H]1C[C@H]3[C@@H](N(C)C)C(=O)C(C(N)=O)=C(O)[C@]3(O)C(=O)C1=C2O	?	–	?	–	–	·
O=c1[nH][nH]c(=S)n1-c1ccccc1C(F)(F)F	6.3µM	–	–	–	–	–
COC(=O)c1cccc(-n2sc3ccccc3c2=O)c1	·	1.6µM	–	·	·	–
Cn1ccc2cc3c(cc21)CCN3C(=O)Nc1cccnc1	35µM!	–	?	–	–	–
COc1cc(/C=C2\COC/C(=C\c3ccc(O)c(OC)c3)C2=O)ccc1O	–	–	–	–	–	–
Cc1cc(C)c(S(=O)(=O)OC[C@H]2C=CC[C@@H](CCC[C@H]3O[C@H](C(=O)OC(C)C)CC[C@@H]3C)O2)c(C)c1	–	·	–	–	–	–
COCCN(CCOC)C(=O)c1cc2c(=O)n3ccccc3nc2s1	?	17.8µM	–	–	–	–
COc1ccc(CNC(=O)Nc2ccc(C)c(C)c2)cc1	–	?	–	–	–	–
CCOc1ccc(CC2NCCc3cc(OCC)c(OCC)cc32)cc1OCC (stereo unspecified)	35.5µM	–	–	–	–	–
COc1cc([C@@H]2Oc3cc([C@H]4Oc5cc(O)cc(O)c5C(=O)[C@H]4O)ccc3O[C@H]2CO)ccc1O	28.2µM	·	?	–	–	–
CC(=O)n1cc([C@@H]2C=C(C(=O)NCc3ccccc3)O[C@H](OCCCCO)C2)c2ccccc21	16µM	–	–	–	–	–
CCCCNC(=O)c1ccc2nc(-c3ccco3)c(-c3ccco3)nc2c1	?	–	–	–	16µM	–
N#Cc1ccccc1COC(=O)c1ccc2c(c1)OCCO2	·	–	–	·	·	89µM
Cc1ccc(CN(Cc2ccco2)C(=O)c2ccccc2Cl)o1	·	–	·	·	–	–

Bioassay records from PubChem BioAssay.
